Test results reported in PubChem BioAssay.
Where “and” joins values, the source holds several entries; their conditions need not be identical. Equal values may be shown once. Calls of active or inactive are those of the source.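 Rule for the calls, unless noted: active = inhibition at or above 50% relative to wild type and mutant plate controls; inactive = inhibition below 50%.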

Assays:
[1] = inhibitors of TNFa-induced NFkB p65 translocation, primary screen, imaging, HUVEC, MLSMR starter and 10KST1 sets (AID 438;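 active = inhibition above 20% together with a positive visual image hit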;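 note: compound added about 3h40 before a 20 min TNFalpha stimulation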;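 for inhibition: signal is the nuclear over cytoplasmic p65 intensity ratio per well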); details: HUVEC TNFa-induced p65 nuclear translocation; cell count: measured here: nuclei count (cytotoxicity indicator), at 2.08 µM; inhibition: at 2 µM, stronger effect = higher value, 0% TNFa-plus-vehicle, 100% no-TNFa wells
[2] = inhibitors of mutant huntingtin aggregation, primary screen, imaging, exon1htt(103Q)mCFP cells, high-content imaging (AID 483;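 active = visual image review flags a hit and inhibition of aggregation exceeds 20%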;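 note: compound exposure lasted 3 days before fixation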;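 for nuclei count: percent of the per-plate median nuclei count of sample wells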); details: exon1htt(103Q)mCFP cell line, aggregate imaging, at 2 µM; inhibition of aggregation: stronger effect = higher value; nuclei count: measured here: cell count, toxicity
[3] = inhibitors of E-selectin induction by TNFa, primary screen, imaging, HUVEC, immunofluorescence, MLSMR starter and 10KST1 sets (AID 487;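 active = visually confirmed hit in the image check and inhibition above 20%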;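 for inhibition: signal is fraction of cell area covered by stained E-selectin grains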;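 for nuclei count: 100% = median nuclei count of all wells on the same plate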); details: HUVEC TNFalpha-induced E-selectin immunofluorescence imaging, at 2 µM; inhibition: stronger effect = higher value; nuclei count: measured here: cell number, toxicity
[4] = DUSP6 inhibitors restoring Erk phosphorylation by chemical complementation, primary imaging in DUSP6-transfected HeLa (AID 609;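 active = compounds giving at least 50% inhibition in the cell-based MKP-3 phosphatase rescue imaging test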;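 for inhibition: phospho-Erk level distribution per well compared with pooled transfected vehicle control wells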); details: HeLa MKP-3 transfected, phospho-Erk imaging KS statistic, at 10 µM, cells stimulated with TPA for 15 min
[5] = molecular target: Dual specificity protein phosphatase 6 (Homo sapiens) (UniProt Q16828); test: as above; details: HeLa MKP-3 transfected, phospho-Erk imaging KS statistic; at 10 µM; stronger effect = higher value; cells stimulated with TPA for 15 min
[6] = molecular target: Voltage-gated potassium channel subunit beta-2 (Rattus norvegicus) (UniProt P62483); test: KvBeta enzyme negative modulators, primary screen, biochemical, NADPH fluorescence (AID 622;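 active = fluorescence slope higher than the sample average by over 3 SD, cut at about -0.22 in these data, passing the limit was not always enough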;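 note: slope of raw intensity against log time taken from 70 to 1610 s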); details: recombinant KvBeta, 4-cyanobenzaldehyde reduction, at 10 µM, stronger effect = higher value
[7] = molecular target: Voltage-gated potassium channel subunit beta-2 (Rattus norvegicus) (UniProt P62483); test: KvBeta positive modulators, primary screen, biochemical, NADPH fluorescence (AID 623;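 active = NADPH fluorescence slope more negative than the mean of all samples by about 3 SD, 99.7% confidence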;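 note: fluorescence intensity change per second fitted from 20 to 320 s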); details: Recombinant KvBeta, NADPH fluorescence decrease slope, 10 min; at 10 µM; stronger effect = lower value
[8] = molecular target: Muscarinic acetylcholine receptor M4 (Homo sapiens) (UniProt P08173); test: compounds altering M4/GIRK thallium flux, either direction, primary screen, M4 allosteric agonist project, cell-based, HEK293 M4/GIRK, BTC-AM (AID 625;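 active = fluorescence slope after compound addition differing from the mean of all tested samples at 99.7% confidence, mostly higher but some lower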;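 note: thallium influx through GIRK channels coupled to M4 in HEK293 cells with BTC-AM dye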); details: at 10 µM, actives lie on both sides
[9] = inhibitors of larval lipid processing in zebrafish, primary screen, whole organism, PED6 fluorescence, gall bladder and intestine (AID 686;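 active = a full or partial loss of lipid-probe fluorescence in the fish gall bladder, intestine or both, judged by eye; inactive = no fluorescence loss, or compound toxic to the fish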;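 note: larvae 5 to 7 days old with five fish per well; signal comes from phospholipase A2 cleavage of quenched PED6 carried via bile; overnight exposure to compound and PED6 before scoring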); details: Zebrafish larvae PED6 lipid processing, fluorescence scoring; screened at 20 µM (by protocol)
[10] = inhibitors of Chlamydomonas gravitaxis, primary screen, whole organism, Chlamydomonas reinhardtii, WT vs cilia-less mutant, absorbance, 96-well (AID 463189); details: OD600 absorbance, 2 days, at 10 µM, stronger effect = higher value;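 note: 0% = wild type cc124 cells in DMSO and 100% = ciliumless bld1 mutant cells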
[11] = inhibitors of Sendai virus-induced IRF3 signaling, primary screen, TLR/RLR signaling modifier project, cell-based, Sendai virus stimulus, luciferase, 10K MLSCN set (AID 602276;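 active = inhibition at or above 50% at 10 µM; inactive = inhibition below 50%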;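 note: firefly luciferase from ISG56 promoter only with Renilla not read in this screen; 0% = Sendai virus plus DMSO and 100% = medium plus DMSO without virus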); details: HEK293 RL24 IRF3 luciferase reporter, at 10 µM, stronger effect = higher value
[12] = inhibitors of poly I:C-induced TLR3 signaling, primary screen, cell-based, poly I:C stimulus, luciferase, 10K MLSCN set (AID 602277;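 active = inhibition of the reporter signal at or above 50%; inactive = inhibition below 50%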); details: HEK293-TLR3 RL24 IRF3 luciferase reporter, at 10 µM, stronger effect = higher value
[13] = measured here: cell density z-score
[14] = measured here: nuclear c-Myc green intensity z-score
[15] = measured here: nuclear pErk red intensity z-score, stronger effect = higher value

Chain of Voltage-gated potassium channel subunit beta-2 (Rattus norvegicus) (P62483 whole entry, looked up): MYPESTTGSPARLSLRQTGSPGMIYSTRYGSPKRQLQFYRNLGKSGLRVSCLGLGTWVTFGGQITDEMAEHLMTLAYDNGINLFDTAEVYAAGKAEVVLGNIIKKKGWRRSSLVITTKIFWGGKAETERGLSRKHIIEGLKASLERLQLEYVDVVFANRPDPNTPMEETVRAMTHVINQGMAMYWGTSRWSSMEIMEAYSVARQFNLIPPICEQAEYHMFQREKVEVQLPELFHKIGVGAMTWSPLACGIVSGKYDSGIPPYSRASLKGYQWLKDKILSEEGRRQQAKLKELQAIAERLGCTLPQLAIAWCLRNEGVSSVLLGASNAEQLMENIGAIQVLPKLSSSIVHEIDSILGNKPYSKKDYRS
Chain of Dual specificity protein phosphatase 6 (Homo sapiens) (Q16828 whole entry, looked up): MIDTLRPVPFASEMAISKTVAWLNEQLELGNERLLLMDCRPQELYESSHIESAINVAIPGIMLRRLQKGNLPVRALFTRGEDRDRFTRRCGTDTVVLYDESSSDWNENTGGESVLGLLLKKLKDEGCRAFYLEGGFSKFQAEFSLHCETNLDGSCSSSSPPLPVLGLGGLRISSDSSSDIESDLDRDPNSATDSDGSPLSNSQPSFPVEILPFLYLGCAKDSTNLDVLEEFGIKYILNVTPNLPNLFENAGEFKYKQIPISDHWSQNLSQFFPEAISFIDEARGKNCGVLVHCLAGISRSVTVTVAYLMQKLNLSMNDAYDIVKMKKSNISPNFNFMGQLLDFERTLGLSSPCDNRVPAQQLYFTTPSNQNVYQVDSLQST
Chain of Muscarinic acetylcholine receptor M4 (Homo sapiens) (P08173 whole entry, looked up): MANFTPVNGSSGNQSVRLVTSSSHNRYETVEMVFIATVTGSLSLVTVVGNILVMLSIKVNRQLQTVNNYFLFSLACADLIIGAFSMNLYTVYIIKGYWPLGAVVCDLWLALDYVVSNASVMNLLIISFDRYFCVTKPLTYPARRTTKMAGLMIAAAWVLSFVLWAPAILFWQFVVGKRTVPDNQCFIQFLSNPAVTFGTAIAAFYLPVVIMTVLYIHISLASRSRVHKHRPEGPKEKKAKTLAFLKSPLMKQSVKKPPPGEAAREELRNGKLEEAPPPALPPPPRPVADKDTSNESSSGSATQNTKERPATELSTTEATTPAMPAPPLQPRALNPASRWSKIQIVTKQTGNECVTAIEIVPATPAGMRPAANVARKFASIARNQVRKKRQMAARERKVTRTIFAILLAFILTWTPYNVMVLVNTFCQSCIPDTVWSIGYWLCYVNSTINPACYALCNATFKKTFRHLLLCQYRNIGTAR

SMILES | cell count [1] | inhibition [1] | inhibition of aggregation [2] | nuclei count [2] [%] | inhibition [3] | nuclei count [3] [%] | z-score [4, 13] | z-score [4, 14] | z-score [4, 15] | inhibition [5] | fluorescence slope [6] | NADPH fluorescence slope [7] | fluorescence slope [8] | outcome [9] | inhibition [10] | inhibition [11] | inhibition [12]
N#C/C(C(=O)N1CCOCC1)=C1/SC(Cc2ccccc2)C(=O)N1c1ccccc1 (configuration not stated) | 520 | -7.6% (inactive) | 18.9% (inactive) | 105 | 3.5% (inactive) | 112 | -1.65 | 1.02 | 0.783 | -2.09% (inactive) | -0.431 (inactive) | -3.8e-05 (inactive) | 0.00475 (inactive) | inactive | -6.43% (inactive) | 15.2% (inactive) | 24.9% (inactive)
CCCCc1nc(NCCNC(=O)c2ccco2)c(C#N)c2c1CSC(C)(C)C2 | 552 | -4.6% (inactive) | -1% (inactive) | 95.2 | -75.5% (inactive) | 122 | 0.34 | -0.704 | 0.0149 | 9.07% (inactive) | -0.478 (inactive) | -5.7e-05 (inactive) | 0.00431 (inactive) | inactive | 3.31% (inactive) | 1.84% (inactive) | 7.1% (inactive)
COc1ccc(C(=O)NCCCCCC(=O)O)cc1OC | 687 | -15.7% (inactive) | 12.2% (inactive) | 93 | -46.5% (inactive) | 119 | -0.456 | -0.271 | 0.551 | 18.9% (inactive) | -0.427 (inactive) | -3.8e-05 (inactive) | 0.00503 (inactive) | inactive | 32.7% (inactive) | 3.62% (inactive) | 12.3% (inactive)
COc1ccc(C2(CN(C(C)=O)C(C)=O)CCCC2)cc1OC | 676 | -6.2% (inactive) | 6.8% (inactive) | 109 | -28.3% (inactive) | 139 | -0.215 | 1.01 | -1.44 | 1.98% (inactive) | -0.504 (inactive) | -6.2e-05 (inactive) | 0.00396 (inactive) | inactive | -15.3% (inactive) | 1.22% (inactive) | 7.89% (inactive)
Cn1c(=O)n(Cc2ccccc2)c(=O)c2c1nc(NCC1CCCO1)n2Cc1ccccc1 (configuration not stated) | 665 | -8% (inactive) | -1.5% (inactive) | 104 | -41.8% (inactive) | 102 | -3.11 | 0.807 | -1.47 | -5.95% (inactive) | -0.509 (inactive) | -0.000124 (inactive) | 0.00514 (inactive) | inactive | -18.5% (inactive) | -5.28% (inactive) | -6.2% (inactive)
O=C1C2ON(c3ccccc3)C(c3cccnc3)C2C(=O)N1c1ccccc1 (configuration not stated) | 667 | -4.7% (inactive) | -1.5% (inactive) | 104 | -28.2% (inactive) | 130 | 0.476 | 0.609 | -0.133 | 16% (inactive) | -0.503 (inactive) | -2.9e-05 (inactive) | 0.00593 (inactive) | inactive | -4.82% (inactive) | -8.41% (inactive) | -21.8% (inactive)
CC(C)(C)NCc1cc2ccccc2[nH]c1=O | 585 | 4.5% (inactive) | -3.4% (inactive) | 102 | -165% (inactive) | 146 | -1.28 | 1.15 | 0.508 | 16.8% (inactive) | -0.451 (inactive) | -4.7e-05 (inactive) | 0.00463 (inactive) | inactive | 3.94% (inactive) | 12.2% (inactive) | 18.4% (inactive)
COc1ccc2c(c1)C1(C)CC(C)(C)N2C(=O)N1c1ccccc1 (configuration not stated) | 585 | -8.2% (inactive) | -18.9% (inactive) | 111 | -32.4% (inactive) | 110 | 0.165 | -1.42 | -0.582 | -3.95% (inactive) | -0.461 (inactive) | -4.8e-05 (inactive) | 0.0047 (inactive) | inactive | 4.76% (inactive) | 12% (inactive) | 23.1% (inactive)
CCCCc1nc2n[nH]c(N)c2c2c1CCCC2 | 512 | -7.9% (inactive) | -112% (inactive) | 2.8 | -85.3% (inactive) | 124 | -0.979 | 1.39 | 0.873 | 3.49% (inactive) | -0.447 (inactive) | -0.000136 (inactive) | 0.00605 (inactive) | inactive | 10.9% (inactive) | -0.43% (inactive) | 8.9% (inactive)
COc1ccc2c(c1)n([O-])c1c([n+]2=O)CCC1 | 640 | -4.7% (inactive) | -32.6% (inactive) | 113 | -56.2% (inactive) | 108 | -0.812 | 2.02 | -1.59 | 3.49% (inactive) | -0.367 (inactive) | -3.5e-05 (inactive) | 0.00434 (inactive) | inactive | -9.94% (inactive) | -10.3% (inactive) | 99.2% (active)
CC(CCc1ccccc1)NCC(O)c1ccc(O)c(C(N)=O)c1 (configuration not stated) | 612 | -8.1% (inactive) | -15.6% (inactive) | 103 | -7.9% (inactive) | 107 | 0.375 | -0.198 | -0.807 | 13.3% (inactive) | -0.442 (inactive) | 2.9e-05 (inactive) | 0.00425 (inactive) | inactive | 10.1% (inactive) and -0.75% (inactive) | -17.5% (inactive) | 5.32% (inactive)
CN(C)/C=C1\N=C(c2ccc(Cl)cc2Cl)OC1=O | 698 | -4.8% (inactive) | 8.1% (inactive) | 71.7 | -31.3% (inactive) | 120 | -1.76 | 2.52 | -0.794 | 13.2% (inactive) | -0.335 (inactive) | -4e-05 (inactive) | 0.00537 (inactive) | inactive | 40.7% (inactive) | -61.9% (inactive) | -177% (inactive)
CCOC(=O)C1=C(CSc2nc(C)cc(C)c2C#N)OC(N)=C(C#N)C1c1cccs1 (configuration not stated) | 502 | 7.3% (inactive) | -14.2% (inactive) | 102 | -103% (inactive) | 95 | 0.722 | -1.39 | -0.564 | -2.47% (inactive) | -0.493 (inactive) | -2.9e-05 (inactive) | 0.00829 (inactive) | inactive | 8.41% (inactive) | 13.2% (inactive) | 23.4% (inactive)
c1ccc(CN2CCN(c3ncnc4c3[nH]c3ccccc34)CC2)cc1 | 599 | -13.1% (inactive) | 10.3% (inactive) | 94.4 | -47.4% (inactive) | 137 | 0.378 | -1.18 | -0.208 | 13.4% (inactive) | -0.381 (inactive) | -2.8e-05 (inactive) | 0.00594 (inactive) | active; weak signal in intestine only | 21.2% (inactive) | 1.57% (inactive) | -46.7% (inactive)
CC(=O)C1=C(O)C(=O)N(c2ccc(C(=O)O)cc2)C1c1ccccc1 (configuration not stated) | 669 | 4.5% (inactive) | 10.3% (inactive) | 101 | -53.3% (inactive) | 112 | 1.33 | -0.568 | -0.179 | 2.46% (inactive) | -0.428 (inactive) | -5.9e-06 (inactive) | 0.00575 (inactive) | inactive | -2.45% (inactive) | 16.8% (inactive) | 17.1% (inactive)
CCOc1c(C)cc2[nH]c(CCC(=O)O)nc2c1C | 445 | 0.7% (inactive) | 8.3% (inactive) | 97.7 | -40.3% (inactive) | 116 | 1.23 | -1.62 | -1.73 | 7.42% (inactive) | -0.491 (inactive) | -3.6e-05 (inactive) | 0.00428 (inactive) | inactive | 21.6% (inactive) | 8.15% (inactive) | 8.77% (inactive)
COc1cc(NC(=O)NC(C)(C(F)(F)F)C(F)(F)F)cc(OC)c1OC | 664 | -5.8% (inactive) | -0.5% (inactive) | 83 | -50% (inactive) | 140 | 0.222 | -0.586 | 1.46 | -1.98% (inactive) | -0.48 (inactive) | -6.8e-05 (inactive) | 0.00489 (inactive) | inactive | 14.3% (inactive) | 10.8% (inactive) | 13.7% (inactive)
Cn1c(=O)c2c(nc(Br)n2CCSc2ncccn2)n(C)c1=O | 606 | -12.8% (inactive) | 5.2% (inactive) | 103 | -13.4% (inactive) | 150 | 0.427 | -0.0194 | -1.04 | 21.4% (inactive) | -0.364 (inactive) | -1.4e-05 (inactive) | 0.00613 (inactive) | inactive | 36.1% (inactive) | 5.45% (inactive) | 6.81% (inactive)
Cc1nc2c(o1)CCc1ccccc1C2O (configuration not stated) | 606 | 3.6% (inactive) | -5% (inactive) | 106 | -16.2% (inactive) | 99.8 | 3.05 | -1.58 | -1.98 | 15.5% (inactive) | -0.523 (inactive) | -4e-05 (inactive) | 0.00553 (inactive) | inactive | 19.1% (inactive) | 2.65% (inactive) | 14.8% (inactive)
CC(O)c1n(C)c(Cl)c[n+]1C (configuration not stated) | 674 | -10% (inactive) | -4% (inactive) | 103 | -67.2% (inactive) | 134 | -2.1 | -0.307 | 2.29 | 18.6% (inactive) | -0.454 (inactive) | -4.6e-05 (inactive) | 0.0053 (inactive) | inactive | -6.3% (inactive) | 17% (inactive) | 10.8% (inactive)
CCN1CCc2c(C#N)c(N3CCCCC3)nc(NCc3ccccc3)c2C1 | 466 | -4.8% (inactive) | 16.8% (inactive) | 89.7 | -51.6% (inactive) | 112 | 1.27 | -1.37 | -1.11 | 16.5% (inactive) | -0.472 (inactive) | -3.9e-05 (inactive) | 0.00484 (inactive) | inactive | 23.7% (inactive) | 14.7% (inactive) | 31.2% (inactive)
